# Experimental data as given in ChEMBL document CHEMBL5724796, “Tm Shift (DSF) assay results for EUbOPEN Chemogenomics Library” (2024).
# Several values for one entry are separate records, joined by “and”; a condition that tells them apart may be missing. Identical values can stand only once. Residues, ends and D or L forms follow the SMILES beside them. *: point of attachment. Cbz = O=C(OCc1ccccc1)*; CH2F = FC*
# Assays:
# Conditions in all cases: Compound concentration 20.0 uM
# [1] = molecular target: Tyrosine-protein kinase ABL1 (Homo sapiens) (UniProt P00519)
# [2] = molecular target: Bromodomain-containing protein 4 (Homo sapiens) (UniProt O60885)
# [3] = molecular target: Cyclin-dependent kinase 2 (Homo sapiens) (UniProt P24941)
# [4] = molecular target: Casein kinase I isoform delta (Homo sapiens) (UniProt P48730)
# [5] = molecular target: Glycogen synthase kinase-3 beta (Homo sapiens) (UniProt P49841)
# [6] = molecular target: Mitogen-activated protein kinase 1 (Homo sapiens) (UniProt P28482)
# [7] = molecular target: T1, Aurora kinase A (Homo sapiens) (UniProt O14965)
# T1 sequence (whole entry): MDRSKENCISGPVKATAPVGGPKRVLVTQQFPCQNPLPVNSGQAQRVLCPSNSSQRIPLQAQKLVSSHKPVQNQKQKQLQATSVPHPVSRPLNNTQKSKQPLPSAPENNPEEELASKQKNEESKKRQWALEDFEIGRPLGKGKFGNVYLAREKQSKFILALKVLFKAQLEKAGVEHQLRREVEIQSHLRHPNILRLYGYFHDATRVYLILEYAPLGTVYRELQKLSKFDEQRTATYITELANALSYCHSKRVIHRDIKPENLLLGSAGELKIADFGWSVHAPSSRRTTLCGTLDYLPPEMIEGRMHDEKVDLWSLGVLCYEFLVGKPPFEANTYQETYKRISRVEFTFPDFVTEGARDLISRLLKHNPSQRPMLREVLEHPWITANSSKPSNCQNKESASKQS
# [8] = molecular target: T2, Transcription intermediary factor 1-alpha (Homo sapiens) (UniProt O15164)
# T2 sequence (whole entry): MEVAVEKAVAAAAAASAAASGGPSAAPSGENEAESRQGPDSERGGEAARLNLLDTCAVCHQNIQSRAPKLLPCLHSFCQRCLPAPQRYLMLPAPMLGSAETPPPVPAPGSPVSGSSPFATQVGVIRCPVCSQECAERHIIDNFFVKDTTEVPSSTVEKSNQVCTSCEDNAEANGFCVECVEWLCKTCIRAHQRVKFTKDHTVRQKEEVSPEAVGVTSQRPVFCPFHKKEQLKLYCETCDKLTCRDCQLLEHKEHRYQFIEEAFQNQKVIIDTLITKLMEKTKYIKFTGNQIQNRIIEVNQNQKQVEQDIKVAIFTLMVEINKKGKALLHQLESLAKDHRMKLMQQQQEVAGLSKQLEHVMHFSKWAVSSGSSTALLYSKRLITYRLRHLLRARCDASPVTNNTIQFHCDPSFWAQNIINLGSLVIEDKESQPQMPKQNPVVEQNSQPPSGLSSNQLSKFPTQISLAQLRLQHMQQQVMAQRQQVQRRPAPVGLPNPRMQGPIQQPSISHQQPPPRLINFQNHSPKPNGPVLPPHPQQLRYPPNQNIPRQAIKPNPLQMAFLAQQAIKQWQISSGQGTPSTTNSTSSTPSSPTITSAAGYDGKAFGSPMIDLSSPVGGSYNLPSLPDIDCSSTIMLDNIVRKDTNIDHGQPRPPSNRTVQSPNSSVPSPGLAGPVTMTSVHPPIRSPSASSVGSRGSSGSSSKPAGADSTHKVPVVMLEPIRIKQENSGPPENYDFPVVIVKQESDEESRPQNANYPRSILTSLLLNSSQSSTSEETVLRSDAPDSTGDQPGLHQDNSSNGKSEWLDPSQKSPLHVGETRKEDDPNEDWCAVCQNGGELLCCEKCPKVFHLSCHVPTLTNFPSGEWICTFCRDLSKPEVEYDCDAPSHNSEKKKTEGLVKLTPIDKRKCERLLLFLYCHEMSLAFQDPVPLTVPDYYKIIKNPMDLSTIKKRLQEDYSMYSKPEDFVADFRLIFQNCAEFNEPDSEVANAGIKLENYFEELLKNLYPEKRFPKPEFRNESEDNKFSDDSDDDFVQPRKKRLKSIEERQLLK
# Glycogen synthase kinase-3 beta (Homo sapiens), sequence (P49841 whole entry, looked up): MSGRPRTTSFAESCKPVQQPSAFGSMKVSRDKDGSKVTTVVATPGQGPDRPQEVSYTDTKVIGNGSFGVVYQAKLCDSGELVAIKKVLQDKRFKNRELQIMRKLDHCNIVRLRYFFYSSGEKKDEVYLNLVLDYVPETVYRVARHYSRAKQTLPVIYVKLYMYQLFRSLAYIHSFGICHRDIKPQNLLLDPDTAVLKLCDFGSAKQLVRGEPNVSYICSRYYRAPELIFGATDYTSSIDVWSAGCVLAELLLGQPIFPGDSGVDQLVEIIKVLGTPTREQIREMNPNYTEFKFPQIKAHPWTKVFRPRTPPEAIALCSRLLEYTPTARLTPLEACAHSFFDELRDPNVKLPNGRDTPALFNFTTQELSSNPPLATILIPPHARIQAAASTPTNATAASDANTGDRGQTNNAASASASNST
# Mitogen-activated protein kinase 1 (Homo sapiens), sequence (P28482 whole entry): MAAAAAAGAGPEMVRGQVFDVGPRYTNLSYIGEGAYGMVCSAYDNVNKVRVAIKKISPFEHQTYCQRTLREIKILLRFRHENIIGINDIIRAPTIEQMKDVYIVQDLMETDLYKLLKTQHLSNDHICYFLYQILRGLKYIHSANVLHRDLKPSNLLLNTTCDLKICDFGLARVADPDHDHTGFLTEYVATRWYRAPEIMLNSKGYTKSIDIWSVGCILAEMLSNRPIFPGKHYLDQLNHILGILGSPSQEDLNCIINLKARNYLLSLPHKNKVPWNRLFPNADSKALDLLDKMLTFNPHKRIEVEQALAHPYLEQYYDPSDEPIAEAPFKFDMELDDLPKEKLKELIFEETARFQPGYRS
# Casein kinase I isoform delta (Homo sapiens), sequence (P48730 whole entry, looked up, canonical isoform): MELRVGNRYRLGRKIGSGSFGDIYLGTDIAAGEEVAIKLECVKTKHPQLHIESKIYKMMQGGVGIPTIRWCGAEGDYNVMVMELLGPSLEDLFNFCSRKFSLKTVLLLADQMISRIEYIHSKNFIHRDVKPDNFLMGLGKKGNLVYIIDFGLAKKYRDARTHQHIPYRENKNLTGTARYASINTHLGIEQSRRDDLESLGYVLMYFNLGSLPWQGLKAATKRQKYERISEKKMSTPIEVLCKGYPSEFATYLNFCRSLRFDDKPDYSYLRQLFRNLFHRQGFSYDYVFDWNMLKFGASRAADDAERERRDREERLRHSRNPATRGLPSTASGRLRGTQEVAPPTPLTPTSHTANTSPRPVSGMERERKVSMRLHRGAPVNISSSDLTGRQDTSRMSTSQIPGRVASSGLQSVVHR
# Tyrosine-protein kinase ABL1 (Homo sapiens), sequence (P00519 whole entry): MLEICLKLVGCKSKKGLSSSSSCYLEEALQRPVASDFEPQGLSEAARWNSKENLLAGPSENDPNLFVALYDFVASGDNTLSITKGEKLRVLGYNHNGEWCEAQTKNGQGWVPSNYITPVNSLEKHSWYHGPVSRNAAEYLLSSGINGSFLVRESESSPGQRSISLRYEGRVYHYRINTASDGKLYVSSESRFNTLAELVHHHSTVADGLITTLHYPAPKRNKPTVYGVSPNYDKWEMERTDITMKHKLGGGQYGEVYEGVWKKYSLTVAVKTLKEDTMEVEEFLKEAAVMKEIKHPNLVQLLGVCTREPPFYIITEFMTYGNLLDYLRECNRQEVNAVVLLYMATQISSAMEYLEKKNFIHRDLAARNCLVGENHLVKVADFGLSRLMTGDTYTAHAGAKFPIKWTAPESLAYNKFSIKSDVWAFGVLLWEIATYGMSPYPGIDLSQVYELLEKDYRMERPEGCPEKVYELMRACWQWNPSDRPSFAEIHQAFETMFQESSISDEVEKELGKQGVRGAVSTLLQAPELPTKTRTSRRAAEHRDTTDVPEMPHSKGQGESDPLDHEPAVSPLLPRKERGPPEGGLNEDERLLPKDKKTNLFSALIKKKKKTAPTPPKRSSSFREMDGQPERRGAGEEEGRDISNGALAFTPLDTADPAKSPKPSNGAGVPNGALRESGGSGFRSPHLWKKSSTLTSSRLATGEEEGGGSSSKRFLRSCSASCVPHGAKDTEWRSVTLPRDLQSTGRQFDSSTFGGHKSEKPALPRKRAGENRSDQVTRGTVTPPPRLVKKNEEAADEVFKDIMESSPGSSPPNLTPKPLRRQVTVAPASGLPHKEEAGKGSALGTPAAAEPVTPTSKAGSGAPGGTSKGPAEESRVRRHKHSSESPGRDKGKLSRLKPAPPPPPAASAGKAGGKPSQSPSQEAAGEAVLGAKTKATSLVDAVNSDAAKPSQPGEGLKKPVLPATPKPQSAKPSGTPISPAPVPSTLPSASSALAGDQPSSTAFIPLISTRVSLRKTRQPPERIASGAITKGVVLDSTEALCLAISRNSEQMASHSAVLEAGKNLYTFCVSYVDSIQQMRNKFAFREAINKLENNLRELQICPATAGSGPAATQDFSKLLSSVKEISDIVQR
Structure (SMILES),ΔTm [1],ΔTm [2],ΔTm [3],ΔTm [4],ΔTm [5],ΔTm [6] [°C],ΔTm [7],ΔTm [8]
O=C1c2ccccc2C(=O)c2oc(-c3cccnc3)nc21,0.81 °C,-2.99 °C,0.36 °C,-0.59 °C,0.34 °C,0.32,-2.61 °C,-0.87 °C
COc1cc2/c(=N/c3ccc(Br)cc3F)nc[nH]c2cc1OCC1CCN(C)CC1,,-0.83 °C,0.52 °C,1.25 °C,-0.61 °C,0.07,,-1.14 °C
O=C1c2ccccc2C(=O)c2oc(-c3ccccc3)nc21,0.27 °C,-2.65 °C,0.44 °C,-0.2 °C,0.18 °C,-0.09,-2.45 °C,1.13 °C
CCc1nc2c(C)cc(N3CCN(CC(=O)N4CC(O)C4)CC3)cn2c1N(C)c1nc(-c2ccc(F)cc2)c(C#N)s1,0.01 °C,2.78 °C,0.06 °C,0.35 °C,-0.27 °C,0.06,-2.2 °C,0.03 °C
N#Cc1cc(F)cc(Oc2ccc3c(c2C(F)F)[C@@H](O)C(F)(F)S3(=O)=O)c1,0.45 °C,-2.84 °C,-0.03 °C,-0.34 °C,0.02 °C,0.16,-2.42 °C,-0.94 °C
COc1ccc(C(=O)N[C@H](C(=O)N2CCC[C@H]2C(=O)N[C@H](C(=O)C(F)(F)F)C(C)C)C(C)C)cc1,0.01 °C,0.28 °C,0.69 °C,-0.09 °C,-0.75 °C,0.2,-1.47 °C,1.59 °C
CC(C)(O)c1ccc(-c2nc3c(F)cc(F)cc3c(=O)[nH]2)cc1,1.34 °C,-1.77 °C,-0.55 °C,1.05 °C,-2.12 °C,-4.92,-0.15 °C,-1.14 °C
O=C(NC[C@H](O)CN1CCc2ccccc2C1)c1cc(NC2COC2)ncn1,0.58 °C,-1.3 °C,0.75 °C,0.5 °C,-0.25 °C,0.04,-0.01 °C,-0.84 °C
FC(F)(F)Oc1ccc(Oc2ccnc(N3CCC(NC(=S)Nc4cccnc4)CC3)c2Cl)c(Cl)c1,0 °C and -0.06 °C,-3.17 °C and -5.35 °C,-0.35 °C and 0.35 °C,-2.73 °C and 0.27 °C,,,0.16 °C and -1.29 °C,1.66 °C and 0 °C
C=CCc1cccc(CNc2nc3ccccc3n2CCC)c1O,0.28 °C,-1.55 °C,0.45 °C,0.21 °C,0.95 °C,0.22,-1.56 °C,0.59 °C
CC(C)Cc1nn(C)c(=O)c2c(SCCCO)n(Cc3cccc4ccccc34)cc12,-3.82 °C and -3.97 °C,-4.1 °C and -4.31 °C,-0.96 °C and -1.96 °C,-8.7 °C and -11.7 °C,-0.77 °C and -4.36 °C,,-2.79 °C and -2.11 °C,-0.87 °C and 0.82 °C
CSc1cccc(Nc2ncc3cc(-c4c(Cl)cccc4Cl)c(=O)n(C)c3n2)c1,,-0.42 °C,0.94 °C,0.35 °C,,-1,-0.33 °C,
CN1CCN(c2ccc3nc(-c4c(N)c5c(F)cccc5[nH]c4=O)[nH]c3c2)CC1,,-0.49 °C,0.73 °C,2.74 °C,3.22 °C,-0.2,2.63 °C,-0.57 °C
CNc1ncc2cc(-c3cc(NC(=O)NCCC(C)(C)C)c(F)cc3C)c(C)nc2n1,,-2.79 °C,0.45 °C,0.25 °C,1.15 °C,-2.34,-0.92 °C,-0.11 °C
Cc1cc(/N=N/c2ccc3c(c2)CCC(=O)N3)c(N)cc1O,2.28 °C,-0.4 °C,-0.28 °C,0.68 °C,-0.3 °C,0.09,-0.6 °C,-0.66 °C
O=C(c1cc(Cl)c(O)c(Cl)c1)N1CS(=O)(=O)c2ccccc21,0.71 °C,-0.92 °C,0.15 °C,-0.26 °C,0.51 °C,0.24,-2.22 °C,-0.84 °C
COc1ccc(/C=C/C(=O)NO)c(-c2ccc(-c3ccccc3)cc2)c1,-1.93 °C,2.27 °C,0.43 °C,-0.46 °C,3.08 °C,-9.33,2.77 °C,3.31 °C
CN(CCCN1c2ccccc2CCc2ccccc21)CC(=O)c1ccc(Cl)cc1,-0.37 °C,-0.08 °C,0.04 °C,-0.19 °C,-0.11 °C,0.76,-1.35 °C,0.15 °C
N#C[C@@H]1CCCN1C(=O)[C@@H]1CCCN1C(=O)CCCc1ccccc1,0.07 °C,-2.61 °C,0.09 °C,0.05 °C,-0.27 °C,0.11,-1.43 °C,-0.5 °C

Structure (SMILES),ΔTm [1],ΔTm [2],ΔTm [3],ΔTm [4],ΔTm [5],ΔTm [6] [°C],ΔTm [7],ΔTm [8]
CC(C)C(=O)c1c(C(C)C)nn2ccccc12,0.8 °C,-2.97 °C,0.95 °C,0.19 °C,-0.21 °C,0.12,-2.35 °C,0.7 °C
Cc1c(CN2CCC(Nc3ncnc4sc(CC(F)(F)F)cc34)CC2)ccc2c1cc(C#N)n2Cc1cn[nH]c1,0.97 °C,-1.35 °C,-0.07 °C,1.61 °C,0.28 °C,-7.35,-1.51 °C,0.6 °C
COCc1nc2cnc3cc(-c4c(C)noc4C)c(OC[C@H]4CCNC4)cc3c2n1[C@H](C)c1ccccc1,0.66 °C,,0.15 °C,0.02 °C,-0.25 °C,0.32,-1.27 °C,1.49 °C
CNCc1ccc(-c2[nH]c3cc(F)cc4c3c2CCNC4=O)cc1,0.58 °C,-1.77 °C,0.36 °C,0.56 °C,5.05 °C,0.13,,-0.05 °C
CN(Cc1cc(Br)cc(Br)c1N)C1CCCCC1,-0.03 °C,-2.64 °C,-0.09 °C,-0.11 °C,-0.69 °C,,-0.8 °C,0.31 °C
C[C@@H](COCCC(=O)N1CCN(c2ncc(C(F)(F)F)cn2)CC1)Nc1cn[nH]c(=O)c1C(F)(F)F,0.66 °C,-3.06 °C,-0.01 °C,-0.13 °C,0 °C,0.21,-2.44 °C,-0.58 °C
Cc1nc(Nc2ncc(C(=O)Nc3c(C)cccc3Cl)s2)cc(N2CCN(CCO)CC2)n1,,-1.33 °C,0.19 °C,1.36 °C,-0.52 °C,-0.01,4.44 °C,-0.67 °C
O=C(NCC1(c2nc(-c3ccccc3)cs2)CCOCC1)c1cccc(-c2noc(C(F)(F)F)n2)c1,0 °C,-2.25 °C,0.39 °C,0.15 °C,-0.34 °C,-4.88,-0.64 °C,-1.09 °C
CCS(=O)(=O)Cc1cnc(Oc2ccc(F)cc2F)c(-c2cc(C)c3c(=O)[nH]ccn23)c1,0.69 °C,14.7 °C,0.81 °C,-0.35 °C,1.96 °C,0.23,-0.65 °C,0.45 °C
COc1ccccc1S(=O)(=O)Nc1ccc2c(c1)CN(C)C(=O)N2,0.3 °C,,0.12 °C,-0.3 °C,-0.34 °C,0.22,-2.31 °C,-0.41 °C
COc1cc(Nc2ncc(F)c(Nc3ccc4c(n3)NC(=O)C(C)(C)O4)n2)cc(OC)c1OC,4.14 °C,-1.7 °C,0.13 °C,-0.37 °C,2.52 °C,-3.17,,-0.42 °C
CN(CCCCCCNc1ccnc2cc(Cl)ccc12)CCCCCCNc1ccnc2cc(Cl)ccc12,-1.1 °C,2.96 °C,0.27 °C,-0.85 °C,-0.7 °C,-0.51,-1.69 °C,0.54 °C
N[C@](CCCCB(O)O)(CCN1CCCCC1)C(=O)O,0.12 °C,2.02 °C,1.3 °C,-0.19 °C,-0.19 °C,0.26,-1.26 °C,0.59 °C
CC[C@H](C)[C@H](NC(C)=O)C(=O)N[C@@H](CCC(=O)O)C(=O)N[C@H](C(=O)N[C@H](C=O)CC(=O)O)[C@@H](C)O (Ac-IETD-aldehyde),0.22 °C,-2.51 °C,-0.65 °C,0.05 °C,-1.72 °C,-0.3,-1.5 °C,-1.13 °C
CC1=NN(c2ccc(C(=O)O)cc2)C(=O)/C1=C/c1ccc(-c2cc(C)c(C)cc2[N+](=O)[O-])o1,3.73 °C,-0.48 °C,0.29 °C,0.15 °C,0.03 °C,0.41,-0.94 °C,-1.19 °C
COc1cc(Oc2ccnc3cc(OC)c(OC)cc23)ccc1NC(=O)NC(C)c1nccs1 (configuration not stated),9.54 °C,-3.36 °C,,0.28 °C,-1.46 °C,-9.78,-0.11 °C,-0.38 °C
Cc1ccc(C)c(-n2sc3cc(F)ccc3c2=O)c1,-15.6 °C,-11.5 °C,-5.52 °C,-0.06 °C,0 °C,-16.1,-1.97 °C,0 °C
CC(C)c1cnc(CSc2cnc(NC(=O)C3CCNCC3)s2)o1,0.26 °C,-1.43 °C,6.28 °C,1.43 °C,7.03 °C,-0.12,3.08 °C,-0.84 °C
COC(=O)CC(NC(=O)C(C)NC(=O)C(NC(=O)C(CC(=O)OC)NC(=O)C(NC(=O)OCc1ccccc1)C(C)C)C(C)C)C(=O)CF (configuration not stated) (Cbz-VD(OMe)VAD(OMe)-CH2F; configuration not given here),0.15 °C,-1.13 °C,0.27 °C,-0.22 °C,0.19 °C,0.29,-1.87 °C,-0.97 °C
